In the library only some 4.9% were active in any assay of this set; here they are far more common.
NALP1 yeast inh: blocks the NALP1 inflammasome reconstituted in yeast; S. cerevisiae NALP1/ASC/caspase-1 growth, X-gal OD620, 72 h; inhibition, % at 10 µM; actives 0.61% (n = 280,000); AID 2071; in the data active = inhibition mostly above about 24%, no sharp cut-off; inactive = mostly below about 32%
TIM10 inh: TIM10 yeast growth inhibition; S. cerevisiae TIM10 strain growth, BacTiter-Glo luminescence, 24 h; inhibition, % at 10 µM; actives 1.4% (n = 330,000);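 active = inhibition of 40% or more at the single tested concentration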;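 also: wild-type TIM10 isogenic control strain grown at permissive 25 °C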
SKKanGAS inh: inhibitors of SKKanGAS S. pyogenes growth in kanamycin (SK-promoter or general growth effect) | BacTiter-Glo, 6 h | inhibition, % at 7.5 µM | actives 1.3% (n = 300,000) | AID 1662;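 active = mean replicate score, as percent of positive control median, at least 50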;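 also: strain carries kanamycin resistance gene driven by streptokinase promoter and grows in 40 µg/ml kanamycin; loss of luminescence reflects streptokinase promoter inhibition or plain growth inhibition; 0% = median of DMSO wells and 100% = positive control at its reference dose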
tim10-1 inh: growth inhibitors of tim10-1 mutant yeast; actives 2.2% (n = 330,000); S. cerevisiae tim10-1 ts strain growth, BacTiter-Glo, 24 h; inhibition, % at 20 µM;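 active = inhibition of at least 40%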;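 also: mutant grown at 25 °C; 0% = DMSO wells with yeast and 100% = wells holding no yeast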
tim23-1 inh: inhibits growth of tim23-1 mutant yeast; S. cerevisiae tim23-1 growth, BacTiter-Glo luminescence, 24 h; inhibition, % at 20 µM; actives 1.3% (n = 330,000);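 active = growth inhibition of the mutant yeast at or above 50%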;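 also: temperature-sensitive mutant grown at 25 °C; plate controls were DMSO-treated mutant yeast for no effect and medium wells lacking yeast for full effect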
NLRP3 yeast inh: NALP3 inhibition in yeast | AID 2825 | Yeast reconstituted NLRP3/ASC/caspase-1, beta-gal luminescence, 24 h | actives 0.39% (n = 330,000) | inhibition, % at 10 µM;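 active = inhibition of 50% or more; inactive = inhibition below 50%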;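 also: plate controls were induced DMSO wells for no effect and uninduced yeast grown without galactose for full effect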
tim23-1 conf: tim23-1 yeast growth inhibition, confirmed; shares compounds with tim23-1 inh; S. cerevisiae tim23-1 growth, BacTiter-Glo luminescence, 24 h; inhibition, % at 20 µM; actives 83% (n = 4,400);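 active = inhibition above about 39% in either of two replicate wells at 20 µM, limit read from the data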;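 also: temperature-sensitive tim23-1 mutant grown at 25 °C; 0% = DMSO wells with yeast and 100% = medium wells without yeast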
* = called active by the depositor; . = no result shown.

SMILES | NALP1 yeast inh | TIM10 inh | SKKanGAS inh | tim10-1 inh | tim23-1 inh | NLRP3 yeast inh | tim23-1 conf
CCCc1nc2oc3c(NCC4CCCO4)ncnc3c2c2c1COC(C)(C)C2 (configuration not stated) | . | 9 | 1 | 35 | 17 | -4 | .
CCCCn1c(/C=N/Nc2nc3ccccc3[nH]2)nc2ccccc21 | 32 | -10 | 95* | 38 | 55* | 46 | 56*
COc1ccc2c(=O)c(Oc3ccc(C(=O)O)cc3)c(C(F)(F)F)oc2c1 | 28 | 5 | -2 | 3 | 24 | 11 | .
Cc1ccc(C(=O)CCC(=O)Nc2ncccc2O)cc1 | . | 5 | -2 | 9 | 55* | 15 | 4
Cc1ccc(S(=O)(=O)N2CCCCC2)cc1NC(=O)C1CC(=O)N(c2ccc3c(c2)OCCO3)C1 (configuration not stated) | . | -3 | 17 | 7 | 0 | 10 | .
CC(C)(C)c1ccc(/C=C(\C#N)C(=O)Nc2ccccn2)cc1 | -9 | 38 | 1 | 29 | 55* | 27 | 61*
O=C(CC(Nc1ccccc1)C(=O)O)c1ccccc1 (configuration not stated) | -11 | 8 | 5 | 16 | 17 | 11 | .
Cc1ccc(S(=O)(=O)NCC2CCC(C(=O)NCCCN3CCCC3=O)CC2)cc1 (configuration not stated) | 14 | 5 | -3 | 22 | 17 | -1 | .
O=C(CCc1nnc2ccc(NCc3ccco3)nn12)N1CCN(c2ccc(F)cc2)CC1 | -1 | -1 | -8 | -10 | -10 | 3 | .
CCC(C)C(=O)Nc1nc2ccc(S(C)(=O)=O)cc2s1 (configuration not stated) | 18 | 14 | -12 | 20 | 30 | 5 | .
COc1ccc(N2CCN(c3nc4cc(C)ccc4cc3C=O)CC2)cc1 | -3 | 25 | -5 | -19 | 52* | 25 | 45*
O=C(Nc1cccc(NC(=O)c2cccs2)c1)c1ccc(Br)o1 | 27 | 3 | -2 | 16 | 61* | 21 | 72*
C=CCn1cccc(C(=O)Nc2ccc(Cl)cc2)c1=O | 2 | 18 | -3 | 22 | 53* | 8 | 21
COc1ccc(C(=O)Nc2nc3ccccc3s2)cc1 | 18 | 6 | -1 | -12 | 55* | 28 | 25
COc1cc(SC)ccc1C(=O)Nc1ccc2c(c1)OCCO2 | 11 | -3 | 2 | 27 | 51* | 31 | 45*
CC(OC(=O)CC(C)c1ccccc1)C(=O)Nc1ccc(Cl)cn1 (configuration not stated) | . | 7 | . | 26 | 36 | 32 | .
O=C(Nc1cccc2ccccc12)N(CCO)C1CCS(=O)(=O)C1 (configuration not stated) | 10 | -13 | 1 | -3 | 0 | 11 | .
CCc1nnc(N2C(=O)c3ccc(Oc4ccc([N+](=O)[O-])cc4)cc3C2=O)s1 | 33 | 34 | 5 | 29 | 64* | 17 | 39
COc1cccc(C(=O)NC(=S)N2c3ccccc3CC2C)c1OC (configuration not stated) | -6 | 37 | -3 | 22 | 51* | 23 | 54*
CN(C)c1ccc(-c2nnc(-c3ccccc3F)o2)cc1 | 7 | 3 | 0 | -19 | 32 | 40 | .
CCCCC(CC)COC(=O)C(C#N)=C(c1ccccc1)c1ccccc1 (configuration not stated) | . | -8 | . | 2 | 26 | 21 | .
Cc1ccccc1[C@@]1(C)ON(c2ccccc2C(F)(F)F)C1=O | . | 33 | . | 9 | 56* | 16 | 46*
CC1CCC2(CC1)NC(=O)N(CC(=O)N1c3ccccc3CC1C)C2=O (configuration not stated) | . | -11 | . | -9 | 11 | 21 | .
CC(C)CN(C(=O)COC(=O)C12CC3CC(CC(C3)C1)C2)c1c(N)n(Cc2ccccc2)c(=O)[nH]c1=O | . | -1 | 1 | 12 | 11 | 19 | .
O=C(c1cc2ccccc2oc1=O)N(Cc1ccco1)C1CCS(=O)(=O)C1 (configuration not stated) | -18 | 4 | 5 | 6 | 94* | 23 | 13
SMILES | NALP1 yeast inh | TIM10 inh | SKKanGAS inh | tim10-1 inh | tim23-1 inh | NLRP3 yeast inh | tim23-1 conf
O=C1C=C(c2cccc(Cl)c2O)C[C@@H](c2ccc(Cl)cc2)C1 | . | 3 | . | 16 | 57* | 20 | 40*
COc1cc(/C=C(\C#N)C(=O)N2CCc3ccccc32)ccc1O | . | 13 | -8 | 30 | 55* | -21 | 60*
CCOC(=O)C1Nc2c(cc(C(F)(F)F)cc2[N+](=O)[O-])C2c3ccccc3CC12 (configuration not stated) | . | 2 | 37 | 13 | 10 | 21 | .
Nc1cc(S(=O)(=O)Nc2ccccc2Cl)ccc1N1CCCCC1 | . | 31 | . | 36 | 58* | 4 | 62*
O=C(Oc1ccc(=O)n(-c2ccccc2)n1)c1ccc(Cl)cc1 | 3 | 24 | -1 | 23 | 60* | -4 | 43*
O=C(Nc1cc(-c2ccccc2)nn1-c1ccccc1)c1ccccc1F | . | 5 | . | 19 | 40 | 20 | .
COc1ccc2nc(Nc3ccccc3)sc2c1 | -13 | 26 | 1 | 33 | 56* | 16 | 32
O=C(Cc1ccc(S(=O)(=O)N2CCOCC2)s1)Oc1ccc(F)cc1 | . | 12 | 9 | 23 | 15 | 24 | .
COc1ccc(CNC(=O)Cn2cccc2C(=O)c2ccccc2)cc1 | 8 | 1 | -9 | -4 | 19 | 11 | .
O=C(Nc1ccc(N2CCN(C(=O)c3cccs3)CC2)cc1)c1ccc(Br)o1 | . | 32 | . | 29 | 55* | 26 | 54*
Cc1ccc(-c2cc(-c3ccccc3)nc(N(C)N)n2)cc1 | 14 | 32 | 68* | 35 | 56* | 20 | 53*
COC(=O)CC1COc2ccccc2N1S(=O)(=O)c1ccc(Br)cc1 (configuration not stated) | 13 | 19 | 4 | 18 | 53* | -25 | 36
COc1ccc(C(=O)Nc2ccc(/C(C)=N/NC(=O)c3ccncc3)cc2)cc1 | 8 | -2 | 0 | -1 | -7 | 17 | .
CCCc1nc2sc3ccccc3c(=O)c2c(=O)n1CCOC | 0 | -21 | 4 | 6 | -6 | 21 | .
Cc1[nH]c2ccccc2c1-c1nc2ccccc2[nH]c1=O | 15 | 4 | -1 | -17 | 5 | 12 | .
CCOC(=O)CN1C(=O)CC(c2ccc([N+](=O)[O-])cc2)C1=O (configuration not stated) | 1 | 21 | 2 | 34 | 66* | 3 | 66*
N#C/C(=C\c1ccc(N2CCOCC2)o1)c1ccccc1 | 9 | 23 | -6 | 34 | 36 | 26 | .
O=C(CN1C(=O)c2ccc(Br)cc2C1=O)NCC1CCCO1 (configuration not stated) | 15 | 4 | 6 | 12 | 7 | 6 | .
Nc1ccc(-c2ncc(-c3ccccc3)o2)cc1 | 24 | 15 | -6 | 25 | 51* | 25 | 39
Cc1noc(/C=C/N(C)C)c1S(=O)(=O)N1CCc2ccccc21 | 32 | 19 | . | 30 | 35 | 10 | .
COc1cc(CNc2cccc(C(=O)O)c2)cc(Br)c1OCC(=O)NC(C)(C)C | 20 | 7 | 6 | 5 | 23 | 9 | .
COc1ccc2cc1Oc1ccc(cc1)CC1c3c(cc(OC)c4c3Oc3cc5c(cc3O4)CCNC5C2)CCN1C (configuration not stated) | . | -14 | 17 | -18 | -23 | 34 | .

Screening results (PubChem)
